This is an account of results in PubChem BioAssay (NCI).

Some test systems named below: HCT-15 colon; HT29 colon; SNB-75 CNS; SNB-19 CNS; U251 CNS; PC-3 prostate; SK-MEL-5 melanoma; UACC-62 melanoma; LOX IMVI melanoma; SK-MEL-28 melanoma.
What all share (test): NCI-60 one-dose screen, 48 h (100 = growth as untreated, 0 = no growth, -100 = all killed)
What all share (settings): 10 µM unless noted

About 83,000 compounds went through this panel and 20% of them were active in at least one assay; those are over-represented in the sample as a whole.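 In brief: 96-well plates, 48 h treatment, single concentration, percent growth endpoint.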 Values without a mark were called inactive. Active and inactive are the calls of the source. The calls were made as follows: active = growth percent below 10; inactive = the rest.

Consider `COc1ccc(/C=C(/C2=NCCN2)n2ccc3ccccc32)cc1`, for which the growth in the assay on HCT-15 colon was 95.7%; in the assay on HT29 colon it was 89%; with SNB-75 CNS it was 65%; in the assay on SNB-19 CNS it was 91.6%; in the assay with U251 CNS, 89%; with PC-3 prostate, 73.4%. Besides, the growth in the assay with SK-MEL-5 melanoma was 94.7%; in the assay with UACC-62 melanoma, 86.8%; with LOX IMVI melanoma, 84.7%; with SK-MEL-28 melanoma, 104%.
On to `C=C(CC(=O)OC)C(C)=O`, for which the growth in the assay with HCT-15 colon is 117%; in the assay on HT29 colon, 119%; in the assay on SNB-75 CNS, 110%; with SNB-19 CNS, 103%; in the assay on U251 CNS, 116%; with PC-3 prostate it was 109%. For the same compound, the growth is 107% with SK-MEL-5 melanoma, 95.4% in the assay with UACC-62 melanoma, 110% in the assay with LOX IMVI melanoma and 118% in the assay on SK-MEL-28 melanoma.
For the compound `O=C(Nc1ccc(CN2CCOCC2)c(C(F)(F)F)c1)c1nc2ccc3[nH]ncc3c2c2c1CCCC2`, the growth was 82.4% in the assay on HCT-15 colon; 74.8% in the assay with HT29 colon; 128% in the assay with SNB-75 CNS; 98.4% with SNB-19 CNS; 92% in the assay on U251 CNS; 66.2% in the assay with PC-3 prostate. Further, the growth with SK-MEL-5 melanoma is 102%; with UACC-62 melanoma, 79.2%; with LOX IMVI melanoma, 90.5%; in the assay on SK-MEL-28 melanoma, 103%.
As to `C#CCOc1ccc(C2=NN(CC3CC3)C3N=C(Cl)c4ncn(CC5CC5)c4N23)cc1OCC#C` (stereo not given), the growth in the assay with HCT-15 colon is 69.5%; in the assay with HT29 colon, 84.3%; in the assay on SNB-75 CNS it was 84.6%; in the assay with SNB-19 CNS, 98.7%; with U251 CNS, 70.5%; in the assay with PC-3 prostate it was 63.7%. Also, the growth was 60.9% with SK-MEL-5 melanoma, 59.7% in the assay with UACC-62 melanoma, 68.4% in the assay on LOX IMVI melanoma and 93.6% in the assay on SK-MEL-28 melanoma.
Consider `COc1ccc(C=C2c3ccccc3-c3ccccc32)cc1`, for which the growth with HCT-15 colon was 25.8%; in the assay on HT29 colon, 13.7%; in the assay with SNB-75 CNS, 43.3%; in the assay with SNB-19 CNS it was 51.4%; in the assay with U251 CNS, 34.8%; with PC-3 prostate it was 63.6%. The growth in the assay on SK-MEL-5 melanoma is 60.3%; in the assay with UACC-62 melanoma it was 23.6%; with LOX IMVI melanoma, 41.3%; in the assay on SK-MEL-28 melanoma it was 64.9%.
In the case of `CC(C)c1ccc(C(=O)Nc2sc3c(c2C#N)CCC(=O)C3)cc1`, the growth in the assay with HCT-15 colon is -24.5% (active); with HT29 colon, 8.34% (active); in the assay on SNB-75 CNS, -42.1% (active); with SNB-19 CNS, 11.4%; in the assay on U251 CNS, 15%; in the assay on PC-3 prostate, 1.47% (active). The growth in the assay with SK-MEL-5 melanoma is -62.9% (active); in the assay on UACC-62 melanoma, -27.8% (active); in the assay on LOX IMVI melanoma it was 16.7%; in the assay with SK-MEL-28 melanoma it was 22.3%.
On to `O=S(=O)(NCc1ccccc1)c1ncnc2nc[nH]c12`, for which the growth in the assay on HCT-15 colon is 108%; in the assay with HT29 colon it was 106%; with SNB-75 CNS, 91.4%; in the assay with SNB-19 CNS it was 108%; in the assay with U251 CNS, 86%; in the assay on PC-3 prostate, 105%. Besides, the growth is 99.7% in the assay on SK-MEL-5 melanoma, 96.4% in the assay with UACC-62 melanoma, 99.1% with LOX IMVI melanoma and 107% with SK-MEL-28 melanoma.
Take `CC(C)=CCC[C@](C)(O)[C@H]1CC[C@]2(C)[C@@H]1CC[C@@H]1[C@@]3(C)CC/C(=N/O)C(C)(C)[C@@H]3CC[C@]12C`: the growth in the assay with HCT-15 colon was 29.7% [100 µM]; in the assay with HT29 colon, -43.5% [100 µM] (active); in the assay with SNB-75 CNS it was -38.8% [100 µM] (active); in the assay on SNB-19 CNS, -28.8% [100 µM] (active); in the assay with U251 CNS, -81.5% [100 µM] (active); in the assay with PC-3 prostate it was -52.1% [100 µM] (active). Further, the growth with SK-MEL-5 melanoma was -45.3% [100 µM] (active); with UACC-62 melanoma it was -59.2% [100 µM] (active); in the assay with LOX IMVI melanoma, -9.59% [100 µM] (active); in the assay on SK-MEL-28 melanoma it was -36.1% [100 µM] (active).
As to `O=C(N=c1n(-c2ccccc2)nc2n1CCN2C1=NCCN1)c1ccc(Cl)cc1`, the growth is 82.5% with HCT-15 colon; 67.5% with HT29 colon; 66.3% in the assay on SNB-75 CNS; 91.9% with SNB-19 CNS; 80.8% with U251 CNS; 72.7% in the assay on PC-3 prostate. Further, the growth in the assay with SK-MEL-5 melanoma was 65.6%; in the assay on UACC-62 melanoma, 64.1%; with LOX IMVI melanoma it was 61.2%; with SK-MEL-28 melanoma it was 81.3%.
With `O=c1[nH]c(CN2CCN(c3cccc(Cl)c3)CC2)nc2cc(Cl)ccc12`, the growth is 94.4% in the assay on HCT-15 colon; 106% with HT29 colon; 80.5% in the assay with SNB-75 CNS; 91.3% with SNB-19 CNS; 94.6% with U251 CNS; 90.6% in the assay on PC-3 prostate. Also, the growth is 99.4% in the assay on SK-MEL-5 melanoma, 93.8% in the assay on UACC-62 melanoma, 92.5% in the assay with LOX IMVI melanoma and 102% in the assay with SK-MEL-28 melanoma.
As to `CCOC(=O)c1ccc2nc(-c3c(C)nn(-c4ccccc4)c3N3CCOCC3)[nH]c2c1`, the growth in the assay with HCT-15 colon was 103%; in the assay on HT29 colon, 110%; in the assay with SNB-75 CNS, 84.9%; in the assay with SNB-19 CNS it was 98.6%; with U251 CNS, 90.8%; in the assay on PC-3 prostate, 86.9%. Moreover, the growth in the assay with SK-MEL-5 melanoma was 94.2%; with UACC-62 melanoma, 77.5%; with LOX IMVI melanoma it was 82%; in the assay with SK-MEL-28 melanoma, 110%.
In the case of `C[n+]1c(-c2ccccc2)c2cc(N)ccc2c2ccccc21`, the growth in the assay on HCT-15 colon was 101%; with HT29 colon, 31.5%; in the assay on SNB-75 CNS, -0.792% (active); in the assay with SNB-19 CNS, -2.68% (active); with U251 CNS, 11.6%; with PC-3 prostate it was 58.4%. Further, the growth in the assay on SK-MEL-5 melanoma was 0.275% (active); in the assay on UACC-62 melanoma, 0.188% (active); in the assay with LOX IMVI melanoma, 40.2%; in the assay with SK-MEL-28 melanoma it was 10.4%.
As for `COc1ccc2c3ccnc(C(F)(F)F)c3n(CCCCN)c2c1`, the growth in the assay with HCT-15 colon was 62.9%; in the assay with HT29 colon, 22.6%; in the assay on SNB-75 CNS, 49.2%; in the assay with SNB-19 CNS, 68%; in the assay on U251 CNS it was 46.4%; in the assay with PC-3 prostate, 22.8%. Further, the growth was 70.7% with SK-MEL-5 melanoma, 39.2% in the assay with UACC-62 melanoma, 32.3% with LOX IMVI melanoma and 38.6% in the assay on SK-MEL-28 melanoma.
